CYP2C9 inh: human CYP2C9 inhibition. P11712. CYP2C9 Supersomes, luciferin-H conversion, luminescence. 96,000 compounds, 20% hits. inhibition, % at 5 µM;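 active = blocking of liver enzyme CYP2C9 beyond about 50% at 5 µM, limit read from the data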
D1 allo mod: D1 dopamine receptor (human) allosteric modulation; P21728; HEK293 D1, CRE-luciferase, dopamine EC30 potentiation; actives deviate in either direction; B-score at 10 µM; 58,000 compounds, 5.9% hits;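 active = luminescence count or its row- and column-corrected plate score outside the 99.7% band of the plate's sample wells, on either side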
CYP2C19 inhib: human CYP2C19 inhibition. inhibition, % at 5 µM. P33261. AID 778. 96,000 compounds, 21% hits. CYP2C19 Supersomes, luciferin-H EGE luminescence, 30 min;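 active = CYP2C19 inhibition above a set limit at 5 µM in the primary screen, cut at about 50% in these data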;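 also: plate controls were negative control wells for no effect and 2.5 mM tranylcypromine positive control for full effect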
CYP2C19 activ: increases human CYP2C19 enzyme activity; P33261; recombinant CYP2C19, luciferin-H EGE luminescence; hits give high values; 0 = fully inhibited enzyme, 1 = untreated enzyme; activation factor at 5 µM; 96,000 tested, under 10 active; AID 1025;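 active = activation factor of at least 2 at 5 µM in the primary screen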;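 also: 0 = wells with 2.5 mM tranylcypromine and 1 = vehicle-only wells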
hDAT+cocaine: human DAT dopamine uptake with cocaine, either direction. Q01959. LLC-PK1 hDAT cells, [14C]-dopamine uptake with cocaine IC80; actives deviate in either direction. B-score at 10 µM. 110,000 compounds, 1.3% hits. AID 449768;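 active = Z score or B-score, a plate-position-corrected score, falls beyond the plate's 99.7% confidence bounds, in either direction; inactive = both scores lie inside the 99.7% bounds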;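 also: scored against the spread of the other compound wells on the same plate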
Target sequence (Q01959 whole entry, looked up): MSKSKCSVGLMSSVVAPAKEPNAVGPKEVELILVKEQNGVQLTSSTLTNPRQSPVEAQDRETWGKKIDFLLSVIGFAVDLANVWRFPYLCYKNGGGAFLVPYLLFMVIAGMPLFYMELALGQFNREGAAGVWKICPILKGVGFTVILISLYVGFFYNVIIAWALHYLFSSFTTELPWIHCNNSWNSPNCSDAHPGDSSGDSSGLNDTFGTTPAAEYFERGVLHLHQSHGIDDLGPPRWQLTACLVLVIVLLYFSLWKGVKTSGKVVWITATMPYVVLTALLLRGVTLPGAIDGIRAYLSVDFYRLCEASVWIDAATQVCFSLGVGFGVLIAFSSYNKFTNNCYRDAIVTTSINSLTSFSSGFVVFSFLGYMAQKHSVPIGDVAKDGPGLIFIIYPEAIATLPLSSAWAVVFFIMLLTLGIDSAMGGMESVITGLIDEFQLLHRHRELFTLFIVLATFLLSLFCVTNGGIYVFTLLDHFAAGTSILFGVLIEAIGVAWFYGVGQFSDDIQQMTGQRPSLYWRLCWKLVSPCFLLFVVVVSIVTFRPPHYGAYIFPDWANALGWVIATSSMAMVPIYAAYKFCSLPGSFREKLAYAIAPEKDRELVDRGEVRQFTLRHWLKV
CYP2C9 activ: increases human cytochrome P450 2C9 activity. recombinant CYP2C9, luciferin-H conversion, luminescence; hits give high values; factor 1 = untreated enzyme, 0 = blocked. AID 1024. 96,000 compounds, 1.4% hits. activation factor at 5 µM. P11712;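 active = activation factor of 2 or more for CYP2C9 at a 5 µM dose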;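 also: 0 = sulfaphenazole-blocked wells and 1 = vehicle-only wells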
Numbers without * were called inactive; nt = not tested or not shown. Rows were chosen to be rich in hits. Some 28% of all compounds tested hit in one or more screens of this group.

SMILES	CYP2C9 inh	D1 allo mod	CYP2C19 inhib	CYP2C19 activ	hDAT+cocaine	CYP2C9 activ
CN(C)S(=O)(=O)c1cccc(N=c2scc(-c3ccc4c(c3)NC(=O)CO4)n2CC2CCCO2)c1 (configuration not stated)	50*	nt	46	0.5	nt	0.5
CCOC(=O)c1ccc(NC(=O)CSc2nnc(-c3ccncc3)n2C)cc1	73*	nt	69*	0.3	1.4	0.3
COC(=O)c1ccc2c(=O)n(CCCCCC(=O)NCc3ccc4c(c3)OCO4)c(=O)[nH]c2c1	52*	nt	23	0.8	-1.6	0.5
CC1Cc2ccccc2N1C(=O)CSc1ccccc1 (configuration not stated)	-4	nt	96*	0	1	1
CCCCN=C1NC(=O)C(CC(=O)Nc2ccc(Cl)cc2)S1 (configuration not stated)	-26	nt	5	1	-0.21	1.3
Sc1oc(-c2ccccc2)cc1C=Nc1ccccc1	29	nt	2	1	0.55	0.7
COc1ccc(S(=O)(=O)NCCSc2ccc(Cl)cc2)cc1OC	nt	nt	nt	nt	0.95	nt
CNC(=O)CSCc1cnn(-c2ccccc2)c1-n1cccc1	45	nt	76*	0.2	-0.46	0.5
COc1ccc(C(=O)N2CCCc3ccccc32)cc1	-17	1	33	0.7	0.079	1.2
COc1nc(NCCc2ccc(OC)c(OC)c2)nc(OC)n1	19	2	15	0.8	0.69	0.8
CC1(C)CN2C(=S)N(c3ccccc3)C(c3ccccc3)N2C1 (configuration not stated)	66*	nt	67*	0.3	-1.5	0.3
Cn1c(NCc2ccco2)nc2c1c(=O)n(Cc1ccc(Cl)cc1Cl)c(=O)n2C	-10	0.34	-3	1	-0.0031	1.1
CCOc1ccc(C(=O)NCC2CCCO2)cc1 (configuration not stated)	-5	0.67	-8	1.1	0.69	1.1
CCCc1ccc(-c2ccc(F)c(N)c2)nc1	29	-7.4*	28	0.7	0.55	0.7
CCN(CCNC(=O)CS(=O)(=O)Cc1nc(-c2cccc(OC)c2)oc1C)c1ccccc1	87*	-0.31	78*	0.2	-0.044	0.1
COc1ccc(CCn2c(=N)c(C(=O)N3CCN(C)CC3)cc3c(=O)n4ccccc4nc32)cc1	39	0.056	72*	0.3	1.3	0.6
CC12CCC(=O)N1c1c(sc3nc(N4CCOCC4)c4c(c13)CCCC4)C(=O)N2 (configuration not stated)	68*	nt	3	1	3.2*	0.3
O=C1Nc2ccccc2C(O)(C(=O)NCc2ccco2)N1c1ccc(Cl)c(Cl)c1 (configuration not stated)	22	0.032	17	0.8	0.21	0.8
Cc1oc(-c2ccccc2)cc1C(=O)Nc1cccc2ccccc12	-88	nt	11	0.9	0.72	1.9
COc1ccc(-c2cc(C(F)F)n3ncc(C(=O)N4CCN5CCCC5C4)c3n2)cc1 (configuration not stated)	35	3.6	32	0.7	1	0.7
COc1ccc(CN(Cc2cc3ccc(C)cc3[nH]c2=O)Cc2nnnn2C2CCCC2)cc1	93*	-0.29	93*	0.1	1.1	0.1
CCOc1ccc(OCCCCNCCN)cc1	4	nt	6	0.9	nt	1
COc1ccc(CCNS(=O)(=O)c2cccc(S(=O)(=O)N3CCCC3)c2)cc1OC	84*	1.3	96*	0	-0.0066	0.2
O=C(c1ccc(C#Cc2ccccc2)o1)N1CCN(c2ccccn2)CC1	56*	-0.44	15	0.8	0.35	0.4
COC(=O)[C@H]1[C@@H](C)N(CCc2cc(OC)c(OC)c(OC)c2)C(=O)N[C@H]1c1ccccc1	nt	nt	nt	nt	1.3	nt
SMILES	CYP2C9 inh	D1 allo mod	CYP2C19 inhib	CYP2C19 activ	hDAT+cocaine	CYP2C9 activ
CCCCOc1ccccc1NC(=O)c1ccc(=O)[nH]c1	-9	0.41	-7	1.1	-0.65	1.1
COCCCNC(=O)c1ccccc1NS(C)(=O)=O	-5	-0.61	1	1	0.17	1.1
Cc1ccc(S(=O)(=O)N/N=C\c2ccc(Cl)c([N+](=O)[O-])c2)cc1	70*	nt	87*	0.1	0.51	0.3
COc1ccc2nc(Nc3nc(C)c(CCC(C)C)c(=O)[nH]3)nc(C)c2c1	58*	-0.84	60*	0.4	0.62	0.4
CCc1c(C(C)S(=O)(=O)c2ccc(C)cc2)[nH]c(=O)n1-c1ccc(C)cc1 (configuration not stated)	19	nt	59*	0.4	-0.65	0.8
Cc1cccc(NC(=O)C2CCN(S(=O)(=O)c3cccc4cccnc34)CC2)n1	-128	0	78*	0.2	0.097	2.3*
Cc1c(N=Cc2ccco2)c(=O)n(-c2ccccc2)n1C	-22	-0.3	11	0.9	0.31	1.2
CCOC(=O)c1c(C)n(C)c2ccc(OCC(O)Cn3nc(C)cc3C)cc12 (configuration not stated)	74*	0.86	78*	0.2	-0.3	0.3
Cc1cc(C(=O)CSc2nnc(Nc3ccccc3F)s2)c(C)n1CC1CCCO1 (configuration not stated)	56*	1.8	53*	0.5	0.045	0.4
O=C(CSc1nnc2scc(-c3ccccc3)n12)Nc1ccc2c(c1)OCCO2	53*	1.4	35	0.6	0.44	0.5
CN(CC(=O)NCCc1ccccc1)S(=O)(=O)c1cccs1	37	0.75	58*	0.4	-0.025	0.6
COc1ccc(OC)c(N=C(C)C2=C(O)COC2=O)c1	18	nt	34	0.7	0.072	0.8
Cc1ccc2c(Cl)cc(Cl)c(OCc3c(C)noc3C)c2n1	8	-0.26	67*	0.3	-1.8	0.9
COC(=O)c1c(C)[nH]c(C(=O)COC(=O)Cc2ccc3c(c2)OCCO3)c1C	81*	-0.41	20	0.8	0.35	0.2
CCOc1ccc(Nc2cc(=O)oc3ccccc23)cc1	-89	nt	11	0.9	1.4	1.9
CC(C)(C)OC(=O)NCCc1nnc(SCc2ccccc2Cl)o1	77*	-0.0098	82*	0.2	2.1	0.2
N#Cc1c(NC(=O)c2ccccc2)sc2c1CCC2	5	nt	8	0.9	-1.1	0.9
O=c1c2cccc3c(N4CCOCC4)ccc(c32)c2nc3ccccc3n12	18	-1	15	0.9	nt	0.8
COc1ccc(OC)c(-n2nnnc2SCC(=O)O)c1	22	nt	7	0.9	-0.8	0.8
Cc1ccc(CN(c2ccc(C(=O)Nc3cccnc3)cc2)S(C)(=O)=O)cc1	74*	nt	91*	0.1	0.87	0.3
COc1ccc(CSc2nnc(N)s2)cc1F	19	2.4	69*	0.3	0.12	0.8

From PubChem
